The full ranking holds about 33,000 sequences; the median of “e-score” is about -0.037, and the highest 2% start at about 0.34. Only a selection was taken, and the highest values are over-represented in it overall.
target: T1, GST-Rok (full length) (Bacillus subtilis subsp. subtilis str. …, UniProt O34857 1-191); assay: protein binding microarray; Rok is a gene silencer of Bacillus subtilis; high values mean tight binding; settings: protein: recombinant; tags: GST (pTH5325, pDEST15-Magic modified); dsDNA, one strand shown
T1 sequence: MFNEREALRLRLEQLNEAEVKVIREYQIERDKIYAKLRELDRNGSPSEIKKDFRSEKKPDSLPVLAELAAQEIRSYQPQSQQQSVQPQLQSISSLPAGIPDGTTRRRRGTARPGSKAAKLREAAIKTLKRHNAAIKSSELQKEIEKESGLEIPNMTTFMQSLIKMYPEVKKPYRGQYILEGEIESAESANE
Summary of the method: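 Each has a 25-mer constant primer and a 35-mer variable part from a de Bruijn sequence of order 10, covering every non-palindromic 8-mer at least 32 times (palindromic 16). Preference for each 8-mer is given as a rank-based, unitless enrichment score (E-score). Its range runs from 0.5 (most favored) to −0.5 (most disfavored).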

Row | Sequence | binding signal [E-score]
1 | AACTATAC | 0.33
2 | GTTTAGTA | 0.272
3 | GATCGAAA | -0.0281
4 | AGCCCGTG | -0.00226
5 | ACACTAAA | 0.174
6 | TAAACCTA | 0.181
7 | ACAAATAA | 0.333
8 | TAGGTAGA | 0.361
9 | CTATCTAA | 0.264
10 | CCCGTTCA | -0.154
11 | CGGAATTA | 0.239
12 | CTTCCTTA | -0.172
13 | AGAACTAT | 0.381
14 | CACTCTCA | -0.109
15 | ACTAGTTG | 0.313
16 | AGTAGCTC | 0.0983
17 | ACGCGGCA | -0.129
18 | GATAATTA | 0.223
19 | AATGTAAT | 0.326
20 | AATTATCG | 0.217
21 | ATAATACG | 0.349
22 | AATTACTA | 0.434
23 | GCTCCTAC | -0.158
24 | AGGAAGTG | -0.139
25 | CCAATGGG | -0.118

Row | Sequence | binding signal [E-score]
26 | CTTTACGC | 0.177
27 | GAGTTGAA | 0.00685
28 | ACTGGTGG | -0.172
29 | CTGATATA | 0.204
30 | AAGTAGAA | 0.305
31 | GTTTCCAA | 0.0167
32 | GGGTAATA | 0.234
33 | CGCCCTTA | -0.158
34 | CGAACTAC | 0.358
35 | CCTGTAAG | -0.159
36 | GTAAACAA | 0.0786
37 | CGATGGAA | 0.0214
38 | GTAATTTA | 0.355
39 | TGAACCCA | -0.0568
40 | ACGAACGA | -0.116
41 | ATATAGTA | 0.456
42 | GCAAGTAA | -0.0735
43 | GTGTAGAA | 0.292
44 | CTACAACC | 0.119
45 | ATATGTAC | 0.345
46 | ATTTATAG | 0.398
47 | AAATTATG | 0.215
48 | GAGATATC | 0.181
49 | ACTATTAC | 0.407
50 | ATCGTTTC | 0.14

Row | Sequence | binding signal [E-score]
51 | AGAATGAA | 0.111
52 | ACTACCAC | 0.347
53 | ATGTACCA | 0.342
54 | AGATTTCA | 0.0391
55 | CACGCTGA | -0.189
56 | GCTAGAAA | 0.37
57 | GATATACC | 0.291
58 | ATCTTTAA | 0.0286
59 | CGGCAACA | -0.0449
60 | GGTAATTA | 0.375
61 | CTCTAGAC | -0.099
62 | CTAATTAC | 0.329
63 | GAGATATA | 0.157
64 | GAACACCA | -0.0539
65 | AGTAAATA | 0.387
66 | GTAATTAA | 0.181
67 | CAAAAAAC | 0.0394
68 | CAACTAGC | 0.203
69 | ATAAACTC | 0.15
70 | AACTATAG | 0.331
71 | AAAAATAC | 0.32
72 | CTAGGTGA | -0.041
73 | CTAGCTAA | 0.133
74 | CTCACTCA | 0.0449
75 | ATAATTAA | 0.29

Row | Sequence | binding signal [E-score]
76 | GTCTGGCA | -0.182
77 | AGCGACAG | -0.152
78 | AGATAGTG | 0.199
79 | TAAATCTA | 0.308
80 | CCATGTAC | 0.193
81 | ATAGTCTG | 0.347
82 | ATTAGTTC | 0.172
83 | CGCCATTC | -0.0796
84 | ATGAGATC | 0.0598
85 | GATATTTA | 0.351
86 | AGCTAGAA | 0.329
87 | TTTATAAA | 0.367
88 | CGCAATAA | 0.185
89 | ACCTACTG | 0.295
90 | AATGGGAG | -0.0919
91 | ATGGTAGG | 0.243
92 | CTTACTCA | -0.0171
93 | GATACATC | 0.186
94 | ACCAGAGG | -0.0915
95 | ACCGGTAG | 0.374
96 | TCGAAAAA | -0.0412
97 | GTCCAGAA | -0.0598
98 | AATATTAC | 0.239
99 | AAAGCATT | -0.0355
100 | ATTAACTC | 0.092

Row | Sequence | binding signal [E-score]
101 | CTAAATAG | 0.172
102 | GAATAGAA | 0.101
103 | AACATACA | 0.355
104 | TAGCAGCA | 0.0346
105 | ATATACTA | 0.409
106 | ACGGAGCG | -0.13
107 | ACTCTACC | -0.0638
108 | ACGACCGC | 0.0315
109 | TCCGTAGA | 0.118
110 | AGTACTAC | 0.389
111 | AAATATCT | 0.355
112 | TATCAATA | 0.343
113 | GATAATAA | 0.369
114 | ATAAACTG | 0.175
115 | CTATACAC | 0.216
116 | ACGTAAAG | 0.0236
117 | AAAATAGA | 0.325
118 | AGCTGGGG | -0.188
119 | AGGCTGTA | 0.00795
120 | GAAATGTA | 0.351
121 | CATTAGTA | 0.227
122 | AGCTATAG | 0.283
123 | AAAATATA | 0.417
124 | AAACTAGA | 0.355
125 | AGATAATG | 0.225

Row | Sequence | binding signal [E-score]
126 | ATAAAATG | 0.203
127 | AGTACAAA | 0.343
128 | CCCGGTAG | -0.134
129 | ATTTTCTC | 0.264
130 | GGGTAGTA | 0.238
131 | ACCAGTAT | 0.255
132 | GTAGTAAC | 0.321
133 | TACAAGTA | 0.288
134 | CTACTAGA | 0.32
135 | CTTAGGTC | 0.00712
136 | CACTTATC | 0.23
137 | GGCAGTAC | -0.0236
138 | GTCCGTCA | -0.0558
139 | ACATCGAT | 0.166
140 | ACTATAGT | 0.409
141 | AAATTCTA | 0.402
142 | CCTAGTAA | 0.256
143 | AGTACGAT | 0.134
144 | CTCGCTAA | -0.0951
145 | GAATATCA | 0.18
146 | AAGAATAA | 0.183
147 | TAGTCTGA | 0.148
148 | CTACATAC | 0.269
149 | GGTAAATA | 0.299
150 | AATTTAAG | 0.18

Row | Sequence | binding signal [E-score]
151 | AGTTACGA | 0.167
152 | ACAATATA | 0.298
153 | AGCGTGGG | -0.179
154 | GCATGTTA | 0.0472
155 | ATTATAGG | 0.285
156 | TCATTCAA | -0.111
157 | AGAATCTG | -0.0414
158 | AGCGCTAT | -0.0624
159 | CCATCCGC | -0.114
160 | AACTACAT | 0.419
161 | ATACGATC | 0.0843
162 | GTACCTGA | 0.102
163 | ATAAGAGA | -0.0183
164 | AAAACTCC | 0.0005
165 | AGTTTGTA | 0.391
166 | AGAGCTTA | -0.044
167 | CATAGGGA | -0.158
168 | TAATTAAA | 0.259
169 | GCATATGC | 0.129
170 | GGCTCTAA | 0.0778
171 | ATAACTAC | 0.316
172 | ATACTATA | 0.396
